# Test results as given in PubChem BioAssay (NCATS).
# Records with an inconclusive call do not appear. Where a call stands in place of a potency, no number is given. The source made the active and inactive calls. Unless noted, calls follow the shape of the dose curve; as a rule, active = well fitted curve in the direction sought with a large enough effect; inconclusive = small, poorly fitted or top-dose-only effect, or another doubt; inactive = no such curve, though single readings can be large; an effect the other way counts as inactive or inconclusive.
# Tests used:
# [1] = biological target: Calcium and integrin-binding protein 1 (Homo sapiens) (UniProt Q99828); test: Primary qHTS for Identification of Calcium Integrin Binding Protein 1 (CIB1) Competitor (AID 1508620);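 also: GST tagged CIB1 binding a fluorescein labelled alphaIIb integrin peptide tracer; top concentration of the series differs between compounds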
# Procedure, shortened: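 CIB1-GST (1 uM final) and compound incubated 15 min at room temperature before adding FITC-alphaIIb peptide tracer (100 nM final). Competition for binding read by fluorescence polarization (ex 480, em 540) after another 15 min at room temperature.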
# [2] = Primary qHTS for small molecule stabilizers of the endoplasmic reticulum resident proteome: Secreted ER Calcium Modulated Protein (SERCaMP) assay (AID 1508630)
# Procedure, shortened: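 GLuc-SERCaMP-expressing SH-SY5Y cells, pretreated 16 h with compound, are challenged with thapsigargin to empty ER calcium stores; after 4 h, coelenterazine is added directly to the medium and luminescence is imaged.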
# [3] = A High-Content qHTS Against Drug Library for the Identification of Small Molecules that Inhibit DYT1 Early Onset Primary Dystonia-Associated Cell Pathology (AID 1645839; calls by dose curve)
# Procedure, shortened: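 In this high-content image screen, delE TorsinA mislocalization in inducible Flp-In 293 cells is scored as %pathology, with cell count serving as the counterscreen. Compound exposure lasts 48 h under tetracycline induction in reduced-serum medium.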
# [4] = biological target: Cytochrome P450 2D6 (Homo sapiens) (UniProt P10635); test: Cytochrome P450 family 2 subfamily D member 6 (CYP2D6) small molecule antagonists: luciferase biochemical (cell-free) qHTS assay (AID 1645840; active = well fitted curve in the direction sought with a large enough effect in the repeat runs; an effect the other way counts as inactive or inconclusive; also: nearly all actives have a fitted effect of over 55% in size; also: potency is read from the fitted curve at half-maximal effect)
# Procedure, shortened: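 P450-Glo luminescent screen: recombinant CYP2D6 enzyme–proluciferin substrate mix preincubated with compound 10 min at room temperature, then NADPH regeneration added for 1 h at room temperature. Detection reagent added for 20 min; luciferin light read as relative luminescence units.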
# [5] = biological target: Cytochrome P450 2C9 (Homo sapiens) (UniProt P11712); test: Cytochrome P450 family 2 subfamily C member 9 (CYP2C9) small molecule antagonists: luciferase biochemical (cell-free) qHTS assay (AID 1645842; active = well fitted curve in the direction sought with a large enough effect in the repeat runs; an effect the other way counts as inactive or inconclusive; also: nearly all actives have a fitted effect of over 55% in size; also: potency is read from the fitted curve at half-maximal effect)
# Procedure, shortened: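 Luminescence, after 20 min with luciferin detection reagent, reflected CYP2C9 turnover during a 1 h NADPH-driven reaction at 37C. Enzyme-substrate mix contained 0.4% bovine serum albumin and was preincubated with compound 10 min at room temperature.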
# [6] = Cytotoxicity counterscreen for inhibitors of SARS-CoV-2 cell entry (AID 1645845; calls by dose curve; also: nearly all actives have a fitted effect of over 50% in size)
# Procedure, shortened: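 48 h compound treatment (after 1 h preincubation), HEK293-ACE2 cells, 37 C/5% CO2; ATP luminescence endpoint; normalized to cell wells and media blanks.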
# [7] = Primary qHTS to identify inhibitors of SARS-CoV-2 cell entry (AID 1645846; calls by dose curve; also: nearly all actives have a fitted effect of over 45% in size); conditions: activity change, negative = inhibition: at 57.1 µM (top of the series) unless noted
# Procedure, shortened: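 Data are normalized to wells receiving SARS-CoV-2-S pseudoparticles and those given bald particles. Entry signal was luciferase luminescence in stable hACE2 Expi293F cells, 48 hr post-infection, after 1 hr compound pretreatment.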
# [8] = Primary qHTS for inhibitors of nuclear receptor binding SET domain protein 2 (NSD2) in an isogenic RCH-ACV NSD2 p.E1099K mutant (9B) (AID 1645876); also: nearly all actives have a fitted effect of over 70% in size; also: potency is read from the fitted curve at half-maximal effect
# [9] = Primary qHTS for inhibitors of nuclear receptor binding SET domain protein 2 (NSD2) in an RCH-ACV wild type WT cells (2C) (AID 1645877); also: nearly all actives have a fitted effect of over 70% in size; also: potency is read from the fitted curve at half-maximal effect
# [10] = Counterscreen qHTS for small molecule stabilizers of the endoplasmic reticulum resident proteome: GLuc-NoTag assay (AID 1508627);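 also: SH-SY5Y cells given compound then 100 nM thapsigargin to empty ER calcium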
# Procedure, shortened: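 Luminescence of Gaussia luciferase secreted into the medium (coelenterazine, 0.07x final, unlysed cells) was the read-out. Human SH-SY5Y neuroblastoma cells constitutively secreting untagged GLuc received compound for 19 h, then 100 nM thapsigargin for 4 h.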
# [11] = Confirmatory qHTS for small molecule stabilizers of the endoplasmic reticulum resident proteome: Secreted ER Calcium Modulated Protein (SERCaMP) assay (AID 1508628); also: nearly all actives have a fitted effect of over 40% in size; also: potency is read from the fitted curve at half-maximal effect
# Procedure, shortened: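 SH-SY5Y cells stably expressing GLuc-SERCaMP, treated 16 h with compound (primary 1.53, 7.67, 38.3 uM; confirmation 11 concentrations, up to 76.6 uM), then 100 nM thapsigargin for 4 h. Secreted Gaussia luciferase in medium read by coelenterazine luminescence.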
# [12] = Cell Viability qHTS for small molecule stabilizers of the endoplasmic reticulum resident proteome (AID 1508629); conditions: cell viability counter-screen, 100 nM thapsigargin for final 4 h;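 also: human SH-SY5Y neuroblastoma cells carrying the GLuc-SERCaMP reporter; compound exposure about 46 h in total before the viability read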
# Papain (Carica papaya) = Papain (Carica papaya) (UniProt P00784); test: Primary qHTS assay for inhibitors of the protease papain (AID 1645873);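 also: papain turnover of Z-FR-AMC read as the AMC fluorescence gain over 10 min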
# [13] = biological target: Cytochrome P450 3A4 (Homo sapiens) (UniProt P08684); test: Cytochrome P450 family 3 subfamily A member 4 (CYP3A4) small molecule antagonists: luciferase qHTS assay (AID 1645841; active = well fitted curve in the direction sought with a large enough effect in the repeat runs; an effect the other way counts as inactive or inconclusive; also: nearly all actives have a fitted effect of over 45% in size)
# Procedure, shortened: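 Luminescent CYP3A4 activity readout: compounds plus enzyme-substrate mix 10 min at room temperature, reaction started with NADPH regenerating system for 1 h, stopped with detection reagent, read after 20 min. Ketoconazole served as control.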
# Sequence of Cytochrome P450 2D6 (Homo sapiens) (P10635 whole entry, looked up): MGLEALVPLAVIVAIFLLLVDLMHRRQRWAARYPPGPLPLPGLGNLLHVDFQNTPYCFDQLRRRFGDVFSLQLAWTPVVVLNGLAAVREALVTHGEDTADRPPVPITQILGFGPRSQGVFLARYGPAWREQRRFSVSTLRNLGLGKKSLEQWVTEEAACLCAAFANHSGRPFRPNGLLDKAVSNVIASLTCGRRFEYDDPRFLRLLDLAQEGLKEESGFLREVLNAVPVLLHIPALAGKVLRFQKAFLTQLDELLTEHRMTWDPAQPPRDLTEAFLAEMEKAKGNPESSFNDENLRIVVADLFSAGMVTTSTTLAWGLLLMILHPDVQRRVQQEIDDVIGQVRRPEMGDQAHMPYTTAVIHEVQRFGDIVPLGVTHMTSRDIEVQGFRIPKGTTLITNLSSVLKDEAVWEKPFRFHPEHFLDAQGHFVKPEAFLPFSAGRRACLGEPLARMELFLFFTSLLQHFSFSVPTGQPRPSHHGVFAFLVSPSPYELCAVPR
# Sequence of Calcium and integrin-binding protein 1 (Homo sapiens) (Q99828 whole entry, looked up): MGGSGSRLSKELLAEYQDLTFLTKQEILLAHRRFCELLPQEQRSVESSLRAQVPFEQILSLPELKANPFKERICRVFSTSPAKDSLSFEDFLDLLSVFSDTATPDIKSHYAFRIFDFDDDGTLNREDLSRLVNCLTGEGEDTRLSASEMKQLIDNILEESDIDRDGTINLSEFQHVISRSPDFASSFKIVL
# Sequence of Cytochrome P450 2C9 (Homo sapiens) (P11712 whole entry, looked up): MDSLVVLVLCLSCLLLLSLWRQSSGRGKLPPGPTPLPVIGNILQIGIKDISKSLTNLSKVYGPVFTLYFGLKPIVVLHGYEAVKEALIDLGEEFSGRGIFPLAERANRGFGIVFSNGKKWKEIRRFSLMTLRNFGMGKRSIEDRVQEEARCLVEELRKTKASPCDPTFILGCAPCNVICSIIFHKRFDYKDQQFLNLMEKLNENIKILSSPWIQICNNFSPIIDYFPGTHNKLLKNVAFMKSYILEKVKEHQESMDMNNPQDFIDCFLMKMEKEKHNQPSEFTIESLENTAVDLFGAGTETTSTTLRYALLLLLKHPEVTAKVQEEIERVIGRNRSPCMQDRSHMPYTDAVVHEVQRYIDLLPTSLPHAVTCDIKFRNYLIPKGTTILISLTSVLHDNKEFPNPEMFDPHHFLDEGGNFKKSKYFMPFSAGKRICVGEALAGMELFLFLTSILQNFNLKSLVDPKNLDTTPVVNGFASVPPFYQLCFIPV
# Sequence of Papain (Carica papaya) (P00784 whole entry, looked up): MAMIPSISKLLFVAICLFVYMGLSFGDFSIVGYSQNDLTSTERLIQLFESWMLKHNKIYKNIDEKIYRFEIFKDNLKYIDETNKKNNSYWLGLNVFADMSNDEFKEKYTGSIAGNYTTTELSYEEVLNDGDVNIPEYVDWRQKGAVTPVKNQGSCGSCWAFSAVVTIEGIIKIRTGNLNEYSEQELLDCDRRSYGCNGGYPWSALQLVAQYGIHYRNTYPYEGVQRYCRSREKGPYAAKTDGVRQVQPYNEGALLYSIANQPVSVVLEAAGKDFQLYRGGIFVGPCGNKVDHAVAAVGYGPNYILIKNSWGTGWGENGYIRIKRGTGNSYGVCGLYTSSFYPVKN
# Sequence of Cytochrome P450 3A4 (Homo sapiens) (P08684 whole entry, looked up): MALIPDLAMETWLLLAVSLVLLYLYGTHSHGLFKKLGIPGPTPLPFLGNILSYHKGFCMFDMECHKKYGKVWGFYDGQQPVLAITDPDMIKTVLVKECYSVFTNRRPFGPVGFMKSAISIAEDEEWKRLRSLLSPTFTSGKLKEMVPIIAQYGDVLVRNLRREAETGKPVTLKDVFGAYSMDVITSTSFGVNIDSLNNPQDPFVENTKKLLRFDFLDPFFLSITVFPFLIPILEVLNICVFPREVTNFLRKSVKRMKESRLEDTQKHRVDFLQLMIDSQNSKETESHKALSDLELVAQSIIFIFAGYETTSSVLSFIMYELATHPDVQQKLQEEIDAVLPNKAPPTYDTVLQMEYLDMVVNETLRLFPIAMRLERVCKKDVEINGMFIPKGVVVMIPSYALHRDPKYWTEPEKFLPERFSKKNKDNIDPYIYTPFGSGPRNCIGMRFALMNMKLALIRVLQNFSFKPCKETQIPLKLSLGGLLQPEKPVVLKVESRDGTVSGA
SMILES,Potency [1],outcome [2],outcome [3],Potency [4],Potency [5],Potency [6],Potency [7],Potency [8],Potency [9],Potency [10],Potency [11],max response [12],outcome (Papain (Carica papaya)),"activity change, negative = inhibition [7]",Potency [13]
O=C(O)Cc1ccccc1,inactive,inactive,inactive,15.5 µM (active),inactive,inactive,inactive,inactive,inactive,–,–,–,–,–,–
CN(C)C(=O)Oc1cc(OC(=O)N(C)C)cc(C(O)CNC(C)(C)C)c1 (stereo unspecified),inactive,inactive,inactive,8.71 µM (active),inactive,inactive,inactive,inactive,inactive,–,–,–,–,–,–
CN1[C@@H]2CC[C@H]1CC(OC(=O)c1cc(Cl)cc(Cl)c1)C2 (stereo partly specified),inactive,–,–,0.0436 µM (active),inactive,–,–,inactive,–,inactive,inactive,-1.72% (inactive),–,–,–
CC(C)=C[C@@H]1[C@@H](C(=O)OCc2coc(Cc3ccccc3)c2)C1(C)C,inactive,inactive,inactive,inactive,7.76 µM (active),–,–,–,–,–,–,–,–,–,–
NC(=O)CN1CCCC1=O,inactive,inactive,inactive,inactive,inactive,inactive,inactive,inactive,inactive,–,–,–,inactive,–,–
CCCC(C)C1(CC)C(=O)N=C(S)NC1=O (stereo unspecified),inactive,inactive,inactive,inactive,15.5 µM (active),–,–,–,–,–,–,–,–,–,–
CCC(=O)OC1(c2ccccc2)CCN(C)CC1,inactive,–,inactive,37.5 µM (active),inactive,–,–,inactive,inactive,inactive,–,–,–,–,–
CCOP(=S)(OCC)O/N=C(\C#N)c1ccccc1,inactive,inactive,inactive,13.8 µM (active),2.19 µM (active),–,–,–,–,–,–,–,–,–,–
CCCC[N+]1(C)[C@@H]2CC(OC(=O)[C@H](CO)c3ccccc3)C[C@H]1[C@@H]1O[C@@H]12 (stereo partly specified),inactive,–,inactive,2.75 µM (active),inactive,inactive,–,inactive,inactive,inactive,inactive,–,–,-15.6%,–
Cc1c(Cl)c(=O)oc2cc(OP(=O)(OCCCl)OCCCl)ccc12,inactive,–,–,1.55 µM (active),1.23 µM (active),inactive,inactive,–,–,inactive,inactive,–,–,–,–
COc1cc(C[C@@H](C)N)c(OC)cc1C,inactive,inactive,inactive,38.1 µM (active),inactive,–,–,inactive,–,–,–,–,–,–,–
C[C@]12C=CC(=O)C=C1CC[C@@H]1[C@@H]2CC[C@@]2(C)[C@H]1CC[C@]2(C)O,inactive,inactive,inactive,inactive,inactive,–,–,23.7 µM (active),–,–,–,–,–,–,inactive
COC(=O)C1=CCCN(C)C1,inactive,inactive,inactive,inactive,inactive,–,–,inactive,inactive,–,–,–,inactive,–,–
CN1C2CCC(C)(C)C1CC(OC(=O)C(O)(c1cccs1)c1cccs1)C2 (stereo unspecified),inactive,–,–,13.8 µM (active),inactive,inactive,–,–,–,inactive,–,-12.1% (inactive),–,–,–
NC1(c2ccccc2)CCCCC1,inactive,–,inactive,28 µM (active),inactive,–,–,17.1 µM (active),24.1 µM (active),inactive,56.2 µM (active),–,–,–,–
CCOC(=O)c1ncn2c1CN(C)C(=O)c1c(I)cccc1-2,inactive,inactive,inactive,inactive,inactive,–,inactive,inactive,inactive,–,–,–,–,–,–
CN(C)CCc1c[nH]c2ccccc12,inactive,inactive,inactive,62.8 µM (active),inactive,–,–,inactive,inactive,–,–,–,–,–,inactive
CC(C)C(Br)C(=O)NC(N)=O (stereo unspecified),inactive,inactive,inactive,inactive,inactive,inactive,–,inactive,inactive,–,–,–,–,4.07%,–
N#Cc1nn(-c2c(Cl)cc(C(F)(F)F)cc2Cl)c(N)c1S(=O)C(F)(F)F (stereo unspecified),inactive,inactive,inactive,3.89 µM (active),3.89 µM (active),inactive,–,–,21.1 µM (active),–,–,–,–,–,–
CC(C)=CCN1CC[C@@]2(C)c3cc(O)ccc3C[C@@H]1[C@@H]2C,inactive,–,inactive,0.176 µM (active),inactive,–,–,18.9 µM (active),11.9 µM (active),inactive,28.2 µM (active),-7.58% (inactive),–,–,–
COc1ccc(C(=O)N2CCCC2=O)cc1,inactive,inactive,inactive,inactive,inactive,inactive,inactive,inactive,inactive,–,–,–,inactive,9.75%,–
CCCCCCCCC(=O)NCc1ccc(O)c(OC)c1,inactive,inactive,inactive,13.8 µM (active),0.692 µM (active),inactive,–,inactive,inactive,–,–,–,–,–,–
OC(O)C(Cl)(Cl)Cl,inactive,inactive,inactive,inactive,inactive,–,–,inactive,inactive,–,–,–,–,–,–
